Bioassay records from PubChem.
ST2 IL33 inh: inhibitors of human ST2 (IL1RL1) binding to IL-33 | AID 1259354 | Q01638 | actives 2.3% (n = 78,000) | AlphaLISA ST2-Fc/biotin-IL-33 interaction, 1 h | inhibition, % for hits at 17 µM; in the data active = inhibition above about 30%
Target sequence (Q01638 whole entry, looked up): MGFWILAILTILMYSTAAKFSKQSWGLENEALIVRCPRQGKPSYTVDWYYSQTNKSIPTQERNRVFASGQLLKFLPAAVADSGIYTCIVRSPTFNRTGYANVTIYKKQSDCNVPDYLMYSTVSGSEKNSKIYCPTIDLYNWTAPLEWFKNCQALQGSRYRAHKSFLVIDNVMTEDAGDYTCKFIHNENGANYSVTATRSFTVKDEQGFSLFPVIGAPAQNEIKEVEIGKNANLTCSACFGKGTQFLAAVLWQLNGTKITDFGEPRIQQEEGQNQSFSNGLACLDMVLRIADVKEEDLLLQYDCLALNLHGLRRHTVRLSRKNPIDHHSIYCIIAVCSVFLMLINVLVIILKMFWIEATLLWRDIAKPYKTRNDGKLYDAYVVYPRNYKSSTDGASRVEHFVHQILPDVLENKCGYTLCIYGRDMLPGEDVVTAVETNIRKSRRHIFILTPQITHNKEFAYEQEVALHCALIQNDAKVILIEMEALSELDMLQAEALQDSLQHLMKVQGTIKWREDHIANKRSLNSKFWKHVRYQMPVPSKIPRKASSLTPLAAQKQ
Numbers stand for hits; . = inactive; ! = a repeat was not active. Shown is part of a subset that was picked to be rich in hits.

SMILES	ST2 IL33 inh
CN(C)c1ccc(/C=C2\N=C(c3cccc([N+](=O)[O-])c3)OC2=O)cc1	.
COc1ccc(-c2cc(=O)c3cc(Br)ccc3o2)cc1OC	31.0%
O=C(Nc1ccccc1F)c1ccc2nc(-c3ccco3)c(-c3ccco3)nc2c1	.
Cc1ccc(NC(=O)c2ccc(C(=O)Nc3ccc(C)cc3)cc2)cc1	.
COCCNC(=O)[C@@H](C)[C@@H]1CC[C@@]2(C)CC[C@H](NC(=O)C3CC3)[C@@H](C)[C@@H]2[C@H]1O	.
O=c1/c(=C\c2ccc(-c3ccccc3[N+](=O)[O-])o2)sc2nc3ccccc3n12	.
COc1ccccc1Cc1noc(/C=C/c2ccccc2Cl)n1	.
CC1CN(C(=O)Cn2cnc3c2c(=O)n(C)c(=O)n3C)CC(C)O1 (stereo not given)	95.0%
NS(=O)(=O)c1ccc(N=Cc2ccc(Br)cc2)cc1	.
CNC(=O)CC1C(=O)NCCN1Cc1cnn(-c2ccc(C)c(C)c2)c1 (stereo not given)	.
COc1ccccc1CNC(=O)COc1cc(C)c(Br)c(C)c1	.
Cc1cc(NC(=O)Cn2c(=O)sc3ccccc32)ccc1Br	.
Cc1ncc2c(c1CNC(=O)CSc1ccccc1)CCN(C(=O)CC1=CCCCC1)C2	.
CC(=O)Nc1ccc(N=Cc2ccccc2O)cc1	.
Cc1cc(Nc2ccc(O)cc2)n2c(nc3ccccc32)c1C#N	33%
Cc1[nH]n(-c2ccccc2)c(=O)c1C=Nc1cccc(N)c1	.
CCc1nc2nc(C)[nH]n2c(=O)c1NC(=O)Nc1cccc(SC)c1	.
CC1C(C#N)=C(SCc2ccccc2)NC2=C1C(=O)CC(C)(C)C2 (stereo not given)	.
Cc1cccn2c(=O)c3cc(C(=O)NCc4cccnc4)c(=N)n(CCCn4ccnc4)c3nc12	.
CS(=O)(=O)NCCC1CN(Cc2ccnc3ccccc23)CCO1 (stereo not given)	.
Cc1ccn2c(NC(=O)c3ccccc3F)c(-c3ccccc3)nc2c1	.
CC1(C)CC(=O)C2=C(C1)Nc1cc(C(=O)c3ccccc3)ccc1NC2c1ccco1 (stereo not given)	.
O=C(Cc1ccccc1)N(c1ccccc1)c1ccccc1	.
COc1ccc(C2=NN(S(=O)(=O)c3ccccc3)C(c3ccc(Br)cc3)C2)cc1 (stereo not given)	.
Cc1ncoc1C(=O)N(CCN1CCCCC1)CC1CCCN(C2CCCC2)C1 (stereo not given)	.
SMILES	ST2 IL33 inh
O=C(Nc1nc(-c2cc3ccccc3oc2=O)cs1)c1c(F)cccc1F	.
COc1cccc(C2C(N3C(=O)c4ccccc4C3=O)C(=O)N2c2cccc(C(F)(F)F)c2)c1 (stereo not given)	.
Cc1ccc(C(=O)Nc2ccc(S(=O)(=O)Nc3ncccn3)cc2)o1	.
CCc1ccc(C2=C/C(=C/c3cc(OC)ccc3OC)C(=O)O2)cc1	38.0%
NC(=O)[C@H](Cc1ccccc1)NC1CCC2(CCNCC2)CC1	.
Cc1ccc(NS(=O)(=O)c2ccc(F)cc2)c(C)c1	.
CC(=O)C1=C(C)OC(N)=C(C#N)C1c1cccc(Cl)c1Cl (stereo not given)	.
COc1ccc2nc(N3CCC(C(=O)NCCCN4CCOCC4)CC3)sc2c1	.
Cc1ccc(N2C(=O)C(N3C(=O)c4cccc([N+](=O)[O-])c4C3=O)C2c2cccs2)cc1F (stereo not given)	32.0%
Cc1ccc(C)c(N2CCN(C(=O)CCC3=NS(=O)(=O)c4ccccc4N3)CC2)c1	.
COc1cccc(C(=O)ON=C2C=CC(=O)C=C2)c1	.
O=C1N=c2ccc(F)cc2=C1c1sc(Nc2ccc(Br)cc2)nc1O	.
COc1ccc(NCc2ccc([N+](=O)[O-])s2)cc1OC	45%
Clc1ccc(-c2ncnn2-c2ccc(Br)cc2)cc1	33.0%!
CCNC(=O)O[C@@H]1CO[C@H]2[C@@H]1OC[C@@H]2NC(=O)Nc1cccc(C(F)(F)F)c1	.
CC1(C(=O)NC2CCCCC2)CCC(=O)N1Cc1ccccc1Cl (stereo not given)	.
COc1ccccc1NS(=O)(=O)c1ccc2[nH]c(=O)sc2c1	.
COc1ccc(-c2oc3ncn(CCO)c(=N)c3c2-c2ccc(OC)cc2)cc1	.
COc1cc(/C=C2\C=C(c3ccc(Cl)cc3)OC2=O)cc(I)c1OC	.
O=[N+]([O-])c1cc(Cc2ccccc2)ccc1O	36.0%
O=C(CN1CCCC1)N1CCCc2c1c(=O)oc1ccc(O)cc21	.
COc1cccc(/C=C2/C=C(c3cc(OC)ccc3OC)OC2=O)c1	42.0%
O=C(Nc1ccccc1)N1CCC(N2CCCC(C(=O)N3CCOCC3)C2)CC1 (stereo not given)	.
COc1cc(C(=O)N2N=C(c3ccccc3)CC2c2ccc(N(C)C)cc2)cc(OC)c1OC (stereo not given)	48%
Cc1cc(=O)c2c([nH]1)C(O)=C(CN(C)C)C(=O)C2=O	43%
O=c1[nH]nc(Cc2ccncc2)c2ccccc12	.
FC(F)(F)c1cccc(-c2ncnn2-c2ccc(Br)nc2)c1	.
Cn1cc(C(c2ccc([N+](=O)[O-])o2)c2cn(C)c3ccccc23)c2ccccc21	41%
